High-throughput results: PubChem BioAssay, National Center for Advancing Translational Sciences (NCATS)
Compounds with a hit are over-represented: about 21% of the library has one in this group of screens.
Pf growth 96h: P. falciparum growth inhibition at 96 hour, primary screen for plastid delayed-death inhibitors. AID 504834. Potency, µM (doses to about 28.7 µM), without a hit: at the highest dose activity change, negative = inhibition, actives largely listed as inhibitors. P. falciparum luciferase reporter growth, 96 h. 320,000 tested, 6.9% active; also: potency is read from the fitted curve at half-maximal effect; % is scaled to controls: 0 for no effect and ±100 for the full control effect
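Parasite growth measured via integrated firefly luciferase reporter in P. falciparum. Infected erythrocytes at 2% hematocrit, 0.05% parasitemia final were treated 96 hours at 37 C under 5% CO2, and luminescence was read.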
Pf growth 48h: P. falciparum growth inhibition at 48 hours (one generation); P. falciparum luciferase growth in erythrocytes, 48 h; Potency, µM (doses to about 28.7 µM), for the others: at the top dose activity change, negative = inhibition, usual class: inhibitors; 310,000 tested, 5.9% active; also: potency is read from the fitted curve at half-maximal effect; % is scaled to controls: 0 for no effect and ±100 for the full control effect
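Compounds are pin-transferred into medium, infected erythrocytes (2% hematocrit, 0.1% parasitemia final) are added, and plates sit one parasite generation at 37 C in 5% CO2. Detection reagent is then added and luminescence measured.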
HCV inhibitor: inhibitors of hepatitis C virus infection; Huh7.5.1 HCVcc-Cre infection, luciferase reporter, 44 h; AID 651820; Potency, µM (doses to about 41.8 µM), for inactives: at the top dose activity change, negative = inhibition, hits mostly inhibitors; 340,000 tested, 3.4% active; also: potency is read from the fitted curve at half-maximal effect; % is scaled to controls: 0 for no effect and ±100 for the full control effect
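Antiviral activity was scored by luciferase reporter output from cells infected with HCVcc-Cre (~0.5 moi) in presence of compound, 44 h infection period, cells seeded 1,000/well 4 h prior.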
AMA1 RON2 block: disrupts binding of P. falciparum AMA1 to RON2 | AlphaScreen AMA1-biotinylated RON2 peptide binding | Potency, µM (titrated, usually from 58.2 µM), inactives show top-dose activity change, negative = inhibition, actives largely listed as inhibitors | 360,000 tested, 0.2% active | AID 720542;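 also: potency is read from the fitted curve at half-maximal effect; 0% = vehicle wells and -100% = peptide control; nearly all actives have a fitted effect of over 45% in size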
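AMA1 (3D7) with his tag at 25 nM final met compounds first, then biotinylated RON2 peptide at 25 nM; detection used donor plus acceptor beads, 10 µg/mL apiece, read by AlphaScreen after 30 min at room temperature.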
Shiga inhibitor: blocks Shiga toxin action in Vero cells; Vero cells, Shiga toxin protein synthesis inhibition reporter; inhibition, % at 38.7 µM; 290,000 tested, 9.2% active; AID 2315; in the data active = inhibition mostly above about 28%, no sharp cut-off; inactive = mostly below about 43%; also: 0% is about no effect
Cycloheximide cs: counter-screen for Shiga toxin inhibitors: cycloheximide protein synthesis inhibition | cell reporter, cycloheximide protein synthesis inhibition counterscreen | max response, % | 300,000 tested, 12% active; in the data active = max response mostly above about 13%, no sharp cut-off; inactive = mostly below about 14%; also: read at 38.3 µM for the half of the compounds with a filed dose; 0% is about no effect
Numbers without * were called inactive; ? = inconclusive; · = not tested or not shown. Unless noted, calls follow the shape of the dose curve; as a rule, active = well fitted curve in the direction sought with a large enough effect; inconclusive = small, poorly fitted or top-dose-only effect, or another doubt; inactive = no such curve, though single readings can be large; an effect the other way counts as inactive or inconclusive.

SMILES | Pf growth 96h | Pf growth 48h | HCV inhibitor | AMA1 RON2 block | Shiga inhibitor | Cycloheximide cs
O=S1(=O)CCOCCCN1Cc1ccccc1 | 72% | 36% | 0% | 7% | -6 | 1
O=C(/C=C/c1ccccc1)NCCc1ccccc1 | 24% | -27% | 4% | -27% | 92* | 46*
c1ccc(-c2cn3c(n2)SCC3)cc1 | 44% | 51% | 9% | 6% | 50* | 29*
Cc1ccc(CCNC(=O)c2coc3nc4ccccc4nc23)cc1 | 2.6µM* | -21% | 6% | 0% | 14 | 1
COc1ccc(CN2CCOCC2)cc1 | ? | · | 2% | -15% | -5 | -4
O=C(NCCN1CCOCC1)c1cccc(NS(=O)(=O)c2ccc(Br)cc2)c1 | ? | -9% | 12% | -10% | · | ·
O=C1C(=O)c2ccccc2-c2ccccc21 | ? | · | 2.8µM* | -20% | -41 | -12
COc1ccc(OCc2cc(C(=O)NC3CCOC(C)(C)C3)no2)c2ccccc12 (stereo not drawn) | 1.2µM* | 9.3µM* | · | · | 103* | 96*
Cc1nc2cc(-c3ccc(F)cc3)[nH]n2c(=O)c1C | ? | 6% | -11% | 5% | 84* | 32*
Cc1cccc(-n2c(SCC(=O)O)nc3sc4c(c3c2=O)CCCC4)c1 | 33% | -8% | 8% | 4% | -10 | 0
CCN(CC(=O)Nc1ccc(NC(C)=O)cc1)C(=O)CSc1ncnc2sc(C)c(C)c12 | 14% | -4% | -17% | -5% | · | ·
Cc1ccc(/C=C/C(=O)O)cc1S(=O)(=O)Nc1ccccc1C(=O)O | 10µM* | -10% | 6% | 4% | -4 | 7
Cc1ccc(N=CC=C2OC(C)(C)C(C)(C)O2)cc1 | ? | ? | 15% | -4% | 66* | 20*
COc1cccc(NS(=O)(=O)c2ccc(C)c(C(=O)N3CCCCC3)c2)c1 | -26% | 1% | ? | 6% | -4 | 0
COc1ccc(S(=O)(=O)N2CCN(CC(=O)NC(C)c3cccs3)CC2)cc1 (stereo not drawn) | · | · | · | 5% | · | ·
CCOC(=O)C1CCN(C(=O)c2cc(S(=O)(=O)N3CCc4ccccc43)ccc2OC)CC1 | ? | ? | -18% | -6% | · | ·
Cc1ccc(/C=N/NC(=O)c2c[nH]c3ccccc23)s1 | 3% | 47% | -2% | 9% | 77* | 30*
O=C(C[n+]1cc(-c2ccccc2)n2c1CCCCC2)c1ccc(Br)cc1 | 33% | 1.7µM* | ? | -4% | -10 | -2
Cl/C(=C\n1cncn1)c1ccc(Cl)cc1Cl | -21% | -6% | · | · | · | ·
Cc1ccc2nc(COC(=O)c3cccnc3Cl)cc(=O)n2c1 | · | · | · | 0% | · | ·
CCOc1ccc(N2C(=O)c3cccnc3C2Nc2ccc(Cl)cc2)cc1 (stereo not drawn) | 0% | ? | ? | -2% | -1 | 2
CCc1cc2c(=O)n(-c3ccc(C)cc3)cnc2s1 | ? | 370% | ? | -2% | 74* | 53*
CCc1cc2c(N3CCN(C(=O)c4ccco4)CC3)ncnc2s1 | -1% | -1% | ? | 13% | -9 | -1
CCc1c(C)nc2ncnn2c1N1CCCC(C(=O)NCCc2ccc(OC)cc2)C1 (stereo not drawn) | 0% | ? | ? | -7% | 8 | -4
O=C(Nc1ccccc1)c1cc(-c2ccccc2Cl)no1 | -21% | -54% | 5% | 7% | 122* | 47*
O=S1(=O)CC(N2CCC(Cc3ccccc3)CC2)CN1CCc1ccccc1 (stereo not drawn) | · | · | · | -20% | · | ·
Cc1ccc(C)c(NC(=O)Cc2nc(CCl)cs2)c1 | ? | 15µM* | -3% | -12% | 4 | -2
C=CCN1C(c2ccc(Br)cc2)=CS/C1=C(/C#N)c1nnc(N2CCOCC2)n1-c1ccccc1 | ? | ? | ? | 23% | 6 | 7
CCCC(=O)Nc1nnc([C@H]2C[C@H](O)[C@@H](CO)O2)s1 | · | · | · | 23% | · | ·
